MITF inh: human MITF inhibition, primary screen | O75030 | AlphaScreen MITF homodimerization, bead proximity signal | inhibition, % at 2.6 µM | 650,000 compounds, 0.91% hits | AID 1259374; in the data active means inhibition above about 50%;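 further: 0% = vehicle wells with protein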
Target sequence (O75030 whole entry, looked up): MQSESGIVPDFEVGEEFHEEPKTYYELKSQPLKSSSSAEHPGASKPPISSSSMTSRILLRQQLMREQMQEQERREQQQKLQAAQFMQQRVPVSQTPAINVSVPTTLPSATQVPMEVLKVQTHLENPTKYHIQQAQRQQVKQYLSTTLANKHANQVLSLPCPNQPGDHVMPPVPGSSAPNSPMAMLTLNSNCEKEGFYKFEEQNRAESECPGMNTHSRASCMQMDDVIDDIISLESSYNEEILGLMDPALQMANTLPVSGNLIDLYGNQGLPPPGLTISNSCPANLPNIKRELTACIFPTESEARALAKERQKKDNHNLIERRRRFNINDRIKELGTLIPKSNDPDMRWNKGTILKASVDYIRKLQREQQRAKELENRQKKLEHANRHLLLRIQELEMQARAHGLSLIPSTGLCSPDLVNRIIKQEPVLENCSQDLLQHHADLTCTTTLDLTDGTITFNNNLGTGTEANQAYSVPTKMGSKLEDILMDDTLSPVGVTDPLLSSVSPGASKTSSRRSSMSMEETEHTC
GPR151 activ: activates the human receptor GPR151; activation, % at 11.2 µM; Q8TDV0; PathHunter beta-arrestin GPR151 cells, luminescence; 650,000 compounds, 1% hits; in the data active means activation above about 4.9%;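 further: 0% = median of compound wells and 100% = cells with positive control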
TEAD-YAP inh: TEAD-YAP interaction inhibition. HEK-TIYL cells, TEAD-Gal4/YAP UAS-luciferase luminescence. inhibition, % at 9.12 µM. 640,000 compounds, 1.4% hits; in the data active means inhibition above about 32%;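 further: 0% = median of test compound wells and 100% = reference inhibitor wells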
FBW7 activator: activators of human E3 ligase FBW7. AlphaScreen FBW7–phospho-cyclin E peptide binding, activator screen. normalized activity (activation), % at 26.1 µM. Q969H0. AID 1259310. 650,000 compounds, 0.13% hits; in the data active means normalized activity above about 1.9%;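 further: purified mutant Fbw7 with reduced substrate affinity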
MITF confirm: human MITF inhibition, confirmation | 4,700 compounds, 16% hits | shares compounds with MITF inh | AlphaScreen MITF homodimerization, biotin/His-MITF beads | inhibition, % at 2.6 µM;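 active means inhibition above a cutoff derived from the DMSO control wells, cut at about 28% in these data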;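 further: 0% = MITF dimer wells with DMSO only; inhibitors lower the bead chemiluminescence by keeping MITF from dimerizing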
AS interf DR: optically interferes with AlphaScreen signal in dose response. shares compounds with MITF inh. AlphaScreen optical interference counterscreen, cell-free. IC50, µM. 480 compounds, 6% hits. AID 1259373; call rule not given here
AS interf ctr: AlphaScreen optical interference, counter-screen; 4,700 compounds, 7.6% hits; inhibition, % at 2.6 µM; shares compounds with MITF inh; LysRS AlphaScreen counterscreen, signal interference, triplicate;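 active means inhibition above a cutoff derived from the DMSO control wells, cut at about 30% in these data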
* = called active by the depositor; . = no result shown. A selection: hits, their analogues and other compounds. The true share with any hit is near 3.5%.

SMILES	MITF inh	GPR151 activ	TEAD-YAP inh	FBW7 activator	MITF confirm	AS interf ctr	others
O=C(Nc1nnc(-c2ccccc2)o1)c1ccc([N+](=O)[O-])o1	-14.1	1.4	11.5	0.0	.	.
O=C(NCCN1CCCC1)C1(S(=O)(=O)c2ccc(Cl)cc2)CC1	-0.1	0.8	5.2	0.2	.	.
COc1ccccc1-n1c(SC)nc2c(sc(=S)n2-c2ccc(C)c(C)c2)c1=O	-6.5	2.1	-5.3	-0.1	.	.
COc1cc(C)ccc1OCCOCCN1CCCC(C)C1 (stereo unspecified)	63.2*	1.2	-0.7	-0.5	-11.3	-6.7
N#CC(C#N)=C(C#N)NNC(=O)c1ccccc1	2.9	-1.5	-2.1	0.1	.	.
CSc1ccc(Cc2nnc(NC(=O)C34CC5CC(CC(C5)C3)C4)o2)cc1	52.4*	-0.6	11.4	0.1	-9.3	19.4
COc1ccc(S(=O)(=O)N2CCN(c3ccccc3F)CC2)cc1	22.4	0.2	-10.6	0.3	.	.
Nc1nnnn1/N=C/c1ccc(-c2ccc(F)c(Cl)c2)o1	83.3*	-0.9	0.1	0.0	7.5	14.6
O=C(Cc1ccccc1)n1nc(-c2cccnc2)nc1NCc1cccs1	57.5*	0.3	-16.0	0.9	-3.6	-4.7
CCCCNCCOCCOc1cccc(Cl)c1	79.6*	0.5	5.9	0.2	4.7	5.8
CC1=CC(C)(C)NC(=S)N1c1cc(Cl)cc(Cl)c1	58.4*	-0.7	-3.6	-0.1	10.1	18.1
Cc1sc(NC(=O)CN(Cc2ccc(F)cc2)C(=O)C(C)(C)C)c(C(N)=O)c1C	68.5*	0.6	7.0	-0.1	8.0	13.1
C=CCc1cc(C)ccc1OCCN1CCN(C)CC1	57.1*	-0.7	-11.3	0.0	6.2	1.8
N=C1S/C(=C\c2ccco2)C(=O)N1c1nonc1N	81.8*	-1.3	-43.3	-0.4	59.5*	2.3	AS interf DR=>7.04
COc1ccc(OC)c(CN2CCN(Cc3ccccc3C)CC2)c1	51.5*	-1.6	-3.5	0.2	6.0	7.7
Cc1nnc(NC(=O)c2ccccc2Cl)s1	14.5	0.4	-33.1	0.1	.	.
N#Cc1ccccc1OCC(=O)NC(c1ccccc1)c1ccccc1	-18.0	-0.3	-28.6	-0.1	.	.
O=c1c(Cl)c(Cl)cnn1-c1cccc(C(F)(F)F)c1	10.4	-0.6	18.0	0.1	.	.
COc1cccc(-c2nc(C3CCN(C(C)=O)CC3)n3ccc(Cl)cc23)c1	77.0*	-0.4	1.9	-0.3	7.1	12.8
CCOC(=O)c1sc(NC(=O)CN2C(C)CCCC2C)c(C(=O)OCC)c1C (stereo unspecified)	58.1*	1.9	-2.6	0.1	-4.8	3.1
Cc1ncc(CO)c(/C=N/Nc2ccc(C(F)(F)F)cn2)c1O	57.5*	3.7	30.0	-1.2	22.6	100.3*
CCc1ccc(N2CC(C(=O)Nc3cccc(C)n3)CC2=O)cc1 (stereo unspecified)	18.7	-0.1	9.5	0.5	.	.
O=C(OCCN1CCOCC1)c1ccc(O)c(O)c1	17.2	1.2	4.3	-0.1	.	.
Cc1ccccc1OCC(=O)NCC(=O)OCC(=O)c1ccc(Cl)c(Cl)c1	-14.7	1.2	-0.2	0.1	.	.
Nc1cc(Br)cnc1N	78.1*	-0.2	-17.8	-0.2	79.7*	9.2	AS interf DR=>8.62
SMILES	MITF inh	GPR151 activ	TEAD-YAP inh	FBW7 activator	MITF confirm	AS interf ctr	others
c1ccc(-c2cc3c(NCCCN4CCOCC4)ncnc3s2)cc1	61.0*	-1.5	-7.5	-0.3	-0.9	-3.1
COc1ccc(OCCCN2CCN(c3ccccc3OC)CC2)cc1	80.6*	1.0	7.7	0.0	52.5*	39.4*
Oc1ccc(Cn2cnc3ccccc32)c2cccnc12	95.2*	-0.1	51.4*	-2.0	96.1*	100.6*
COc1ccc(CCNC(=O)C2CCN(Cc3nc4ccccc4[nH]3)CC2)cc1	79.5*	0.0	0.5	-0.5	6.5	14.1
CC(C)N(C(=O)C[n+]1cccc(/C=N/O)c1)C(C)C	5.6	0.7	-4.8	0.3	.	.
N#Cc1cccc(NC(=O)CSc2nncs2)c1	52.7*	-0.6	-14.2	-0.1	5.6	11.0
CCCN(CCC)c1nc(N2CCCC2)nc(N2CCCC2)n1	0.0	0.5	4.0	-0.1	.	.
Cc1ccc(S(=O)(=O)N2CCN(Cc3ccccc3Cl)CC2)cc1	57.4*	3.4	-13.9	-0.1	-4.0	-7.2
Cc1cc(Cl)cc(C)c1OCCOCCNC(C)(C)C	66.7*	0.4	2.9	0.0	-10.9	-9.2
O=C(/C=C/c1ccco1)NCC(=O)N/N=C/c1ccc(C(=O)O)cc1	51.2*	0.8	5.5	0.1	45.1*	-5.2	AS interf DR=>6.48
O=C(N/N=C/c1cc([N+](=O)[O-])ccc1O)N/N=C/c1cc([N+](=O)[O-])ccc1O	-0.7	0.9	-0.1	-0.5	.	.
O=C(COc1ccc(Cl)cc1)N1CCCCCC1	22.1	0.3	-36.6	0.6	.	.
C=CCc1cc(C)ccc1OCCOCCn1ccnc1	66.3*	0.7	-3.4	0.1	-2.0	2.8
CCSc1nc2c(c(=O)[nH]c(=O)n2C)n1CCCc1ccccc1	5.3	0.8	0.0	0.4	.	.
C/C(=N\NC(=O)c1cc(-c2ccccc2Cl)n[nH]1)c1ccc(O)cc1	2.2	-1.1	16.8	0.1	.	.
CC(=O)c1ccc(C(=O)Nc2ccccc2-c2nc3ccccc3[nH]2)cc1	-12.4	1.0	-1.5	-0.1	.	.
COc1cc2c(c(OC)c1OC)-c1c(cc3c(c1OC)OCO3)CC(C)C(C)C2 (stereo unspecified)	-2.1	-0.2	-3.0	-0.1	.	.
COc1cccc(C2=CC(c3cccc(OC)c3OC)n3nnnc3N2)c1 (stereo unspecified)	-0.6	-0.2	29.5	0.0	.	.
O=[N+]([O-])c1ccccc1S(=O)(=O)N1CCN(Cc2ccncc2)CC1	75.9*	0.2	-2.6	-0.2	9.8	14.8
C=CCn1c(N2CCC(C)CC2)nc2c1c(=O)[nH]c(=O)n2C	2.0	0.5	5.4	0.0	.	.
CCOC(=O)C1=C(C)N=c2s/c(=C\c3ccc(-c4ccc(Cl)cc4)o3)c(=O)n2C1c1ccccc1OC (stereo unspecified)	-4.3	-0.9	0.3	0.0	.	.
Cc1nc(C)n(-c2ccc(Nc3cc(-c4nn(-c5ccc(N(C)C)cc5)cc4-c4ccccc4)ccn3)cc2)n1	1.9	1.1	-12.8	-0.1	.	.
CC(C)C[C@@H]1NC(=O)[C@H]2CN(C(=O)NCc3ccccc3)CCN2C1=O	78.3*	-0.4	10.9	-0.3	72.3*	-5.4	AS interf DR=>6.48
C[C@@H](O)[C@@H]1NC(=O)[C@H]2CN(C(=O)NCc3ccccc3)CCN2C1=O	75.3*	-1.0	-3.0	-0.3	72.1*	-14.9	AS interf DR=>6.48
NC(=O)C(=O)N/N=C1\CCc2ccccc21	5.1	-0.1	-1.8	0.1	.	.
Oc1ccc(CCNc2nc(Nc3ccncc3)nc3nc[nH]c23)cc1	-1.6	-0.8	15.8	0.1	.	.
Cc1nc(SCC(=O)Nc2cccc(C(F)(F)F)c2)c2c3c(sc2n1)CCC3	73.8*	-0.8	-9.5	0.1	5.5	13.3
CCCC(C)NC(=O)Cc1ccc(Br)cc1 (stereo unspecified)	50.8*	1.0	-14.6	0.0	3.2	8.8
CN(C)CCCN(CCCN(C)C)CC(c1ccccc1)c1ccccc1	54.6*	0.5	9.2	0.7	-3.8	0.4
CCC(C)N(C(=O)NCC1CC(CNC(=O)N(C(C)CC)C(C)CC)C1(C)C)C(C)CC (stereo unspecified)	0.1	-0.2	0.8	-0.1	.	.

Screening results deposited in PubChem BioAssay by The Scripps Research Institute Molecular Screening Center.
